# Values joined by “and” are separate entries in the source; they are usually repeats but may differ in a detail not shown here. Equal values may be shown once. Among all 420,000 compounds or so, about 64,000 (15%) were called active. Roughly 27% stayed inconclusive and do not appear here. Not all results are given here. A number with no mark means an inactive call. Calls come from the whole dose curve; as a rule, active = well fitted inhibition curve with a large enough effect; inconclusive = small, poorly fitted or top-dose-only effect; inactive = flat fitted curve, though single readings scatter.
# Test: qHTS for Inhibitors of human tyrosyl-DNA phosphodiesterase 1 (TDP1): qHTS in cells in absence of CPT; note: nearly all actives have a fitted effect of over 55% in size
# Conditions: DT40 Tdp1-/- hTDP1 cells, no CPT, ATP luminescence, 48 h; activity change, negative = growth inhibition: at 46.2 µM (top of the series)
# In short: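 Cells were dispensed at 400 per well, compounds added by pin tool, plates incubated ≥48 hr at 37 °C, then CellTiter-Glo added for 30 min at room temperature before luminescence reading. Line: DT40 Tdp1-/- complemented with hTDP1; camptothecin omitted.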
# % is set by controls: 0 for no effect and ±100 for the full control effect; potency is the fitted concentration of half-maximal effect.
SMILES,"activity change, negative = growth inhibition",Potency
Cc1cc(Nc2ccc(C(=O)N3CCCCC3)cc2)c2cccc(C)c2n1,-23.9%,–
COCCCNC(=O)c1c(F)c(F)c(F)c(F)c1F,12.3%,–
Cc1ccc(Cc2c(C)nc3nc(SCC(=O)NCCN4CCOCC4)nn3c2C)cc1,3.36%,–
CCc1nnc(NS(=O)(=O)c2ccc(N=Cc3c(C)[nH]n(-c4ccc(C)cc4)c3=O)cc2)s1,–,11.2 µM (active)
CCOC(=O)CSc1nnc(CNC(=O)c2cccs2)n1-c1ccccc1,3.51%,–
COCCn1c(=O)c(-c2ccc(OC)cc2)nc2cnc(Oc3cccc(Cl)c3)nc21,-9.79%,–
CC1CN(C(=O)CN2C(=O)NC(C)(c3ccccc3)C2=O)CC(C)O1 (stereo not drawn),-7.19%,–
O=C(COc1ncnc2ccccc12)NC(=O)NCc1ccccc1,0.729%,–
COc1ccccc1CCCNC(=O)C1CCC(=O)N(CCN2CCOCC2)C1 (stereo not drawn),19%,–
Cc1ccsc1C(=O)OCC(=O)c1cc2ccccc2o1,-9.66%,–
O=C1CC2(CC(c3ccc(Cl)cc3)=NO2)C(=O)N1c1ccccc1 (stereo not drawn),2.88%,–
Cc1ccc(S(=O)(=O)N(CC(=O)Nc2ccc(Cl)cc2Cl)c2ccccc2C)cc1,–,11.6 µM (active)
COC(=O)CN1C(C)=Nc2ccc(Br)cc2C1c1ccccc1 (stereo not drawn),-22.8%,–
Cc1ccc(/C=C/C(=O)OCC(=O)NCc2ccc(Cl)cc2)o1,8.3%,–
C/C=C(\C)C(=O)N1CC2(CC(c3cccc(NC(=O)CCCCC)c3)=NO2)C[C@@H]1C(N)=O (stereo partly drawn),-6.33%,–
Cc1ccc2nc(N3CCN(C(=O)c4ccco4)CC3)sc2c1,-28.4%,–
C/C(=N/NC(=O)CC(=O)N/N=C(\C)c1ccc([N+](=O)[O-])cc1)c1ccc([N+](=O)[O-])cc1,-27.2%,–
COC(=O)c1c(OCc2ccc(F)cc2)cc(=O)n2c1CCN(Cc1ccc3cccnc3c1)CC2,-16.2%,–
C[C@H](NC(=O)[C@@H]1CCCN1C(=O)[C@@H]1CCCN1C(=O)c1ccccc1)c1ccccc1,-23.5%,–
C=C(Br)Cn1c(CCCC)nc2ccccc21,–,11.6 µM (active)
Cc1ccc(C)c(S(=O)(=O)N2CCN(CC(=O)Nc3ccc([N+](=O)[O-])cc3)CC2)c1,–,16.4 µM (active)
Cc1ccc(NC(=O)Nc2cccc(C(F)(F)F)c2)nc1,3.8%,–
C#CCOc1ccc(/C=C2/C(=O)NN(c3ccccc3)C2=O)cc1OC,-5.13%,–
CC(C)CNC(=O)COC(=O)/C=C/c1ccco1,-4.26%,–
Cc1cc(C)cc(-c2nnc(SCC(=O)NC3CC3)o2)c1,-2.32%,–
C[n+]1cc(-c2ccccc2)oc1-c1ccccc1,-10.1%,–
CC(=O)c1cc(C#N)c(N2CC(C)OC(C)C2)nc1C (stereo not drawn),15.6%,–

SMILES,"activity change, negative = growth inhibition",Potency
Cc1nn(C)c(C)c1C(C)NC(=O)c1ccc(OC2CCN(Cc3ccccn3)CC2)cc1 (stereo not drawn),-8.27%,–
CCOC(=O)N1CCN(C(=O)c2nn(-c3ccc(C)cc3)c(=O)c3c2c2ccccc2n3C)CC1,–,18.4 µM (active)
COc1ccc(C(=O)NC2CC2)cc1OC1CCN(Cc2ccc(SC)cc2)CC1,-1.42%,–
COc1ccccc1NC(=O)C1CCN(C(=O)c2ccc(C(C)(C)C)cc2)CC1,–,16.4 µM (active)
COc1ccc(-c2onc(C)c2C)cc1S(=O)(=O)NCC1CCN(Cc2cccc(F)c2)CC1,–,25.9 µM (active)
O=Cc1c(NCCc2cccc(F)c2)c2ccccc2[nH]c1=O,-6.03%,–
O=C(Cn1nnc(-c2ccc(CN3CCOCC3)cc2)n1)NC1CCCCC1,-2.3%,–
Cc1cccc(-n2cc(CN3CCN(C(=O)c4ncn[nH]4)CC3)c(-c3cccc(F)c3)n2)c1,-1.1%,–
COC(=O)c1c(C)[nH]c(C(=O)NCCc2ccc(S(N)(=O)=O)cc2)c1C,2.2%,–
CCc1oc(-c2ccc(OC)cc2)c(C(=O)OCCCCCO)c1C(C)OCCO (stereo not drawn),–,16.4 µM (active)
Cc1c(C(=O)NCCN(C)C)oc2ccc(S(=O)(=O)N3CCCC3)cc12,-8.67%,–
Cc1noc(C)c1-c1cc(NCc2cccnc2)ncn1,2.95%,–
C[C@H](O)[C@@H]1C(=O)N2CCc3ccc(N4CCOCC4)cc3[C@@H]2C[C@@H]1N(C)C(=O)C(C)(C)C,0.412%,–
CC(C)CC(=O)N1CCN(Cc2cccc(Cl)c2)CC1,-15.7%,–
COC(=O)Nc1nc2ccc(Sc3ccccc3)cc2[nH]1,–,517 nM (active) and 286 nM (active)
O=C(O)C1CCCCC1C(=O)N1CCN(S(=O)(=O)c2ccc(F)cc2)CC1 (stereo not drawn),2.92%,–
CC(C#N)OC(=O)c1cccnc1SCC(=O)Nc1ccc2c(c1)OCO2 (stereo not drawn),-14.2%,–
O=C1CC(c2ccccc2)C(=O)N2C(=O)CC(c3ccccc3)C(=O)N12 (stereo not drawn),-3.36%,–
CCC(=O)Nc1sc(C(=O)Nc2ccccc2)c(C)c1C(=O)OC,-26.8%,–
O=C(Nc1cc(C(F)(F)F)ccc1Cl)c1cc(C2CC2)on1,-2.31%,–
CCOC(=O)N(Cc1ccccc1)C1CC1,3.18%,–
CCCCc1c(-c2ccc(Br)cc2)ncn1CCc1ccccc1OC,–,1.3 µM (active)
COc1ccccc1C(CNC(=O)c1cccc(NS(=O)(=O)c2ccc(Br)cc2)c1)N(C)C (stereo not drawn),–,18.4 µM (active)
Cc1ccccc1-n1cc(CNC(=O)CC2C(=O)NCCN2C/C=C/c2ccccc2)cn1 (stereo not drawn),0.773%,–
CC(C)CNC(=O)C(=O)NCc1ccccc1,0.828%,–
CC(Sc1nncn1C)C(=O)NCCC1=CCCCC1 (stereo not drawn),-19.3%,–
